Screening results from PubChem BioAssay.
Epigenetic mod: qHTS Assay for Epigenetic Modulators | mouse C127i GFP locus derepression, cytometry, 30 h | Potency, µM (series often up to 46.1 µM) | hit rate 0.09% among 68,000 | AID 597, 2007
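Murine C127i mammary cells carrying a silenced, stably integrated CMV-driven GFP reporter were treated with compound for 30 hours at 37 C. After PBS washes, GFP-positive cells were counted by laser-scanning microplate cytometry.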
p53ts 39C tox: qHTS Screen for Compounds that Selectively Target Cancer Cells with p53 Mutations: Cytotoxicity of p53ts Cells at the Nonpermissive Temperature; AID 902, 2007; Potency, µM (top dose mostly 46.1 µM), usual class: cytotoxic; hit rate 1.5% among 130,000; H1299-p53A138V viability at 39C, ATP luminescence, 24 h; further: nearly all actives have a fitted effect of over 55% in size
Imprint erasure: qHTS Assay for Compounds that Induce Erasure of Genomic Imprints. mouse ES Peg3-LacZ reporter, beta-gal luminescence, 40 h. Potency, µM (series often up to 60.7 µM), usual class: activators. hit rate 0.02% among 110,000
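Gelatin-coated wells received 300 freshly trypsinized female ES cells with a Peg3LacZ-Neo reporter on the maternal allele, then incubated 40 hours at 37C. BetaGlo was added for 5 minutes at room temperature before a single luminescence read.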
Ub-GFP proteasome: Ubiquitin-GFP Assay. Potency, µM (doses to about 45.9 µM), hits mostly activators. AID 526, 2006. Ubiquitin-GFP reporter cells, proteasome inhibition, GFP fluorescence; response scale: untreated = 0%, 10 µM MG-132 = 100%. 67,000 tested, under 10 active; active means well fitted activation curve with a large enough effect, not every such curve was filed as active; inconclusive means small, poorly fitted or top-dose-only effect, or another doubt; inactive means no such curve, though single readings can be large or run the other way
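GFP accumulation read-out: laser plate cytometry counting ubiquitin(G76V)-GFP-expressing U2OS cells after 4 hr compound exposure at 37 °C. Titrations spanned 46 uM to 2.9 nM; 0% = basal, 100% = 10 uM MG-132; concentration-response curves fitted.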
HBB splicing: qHTS Assay for Modulators of Hemoglobin Beta Chain Splicing; HBB splicing reporter cell assay, activation; EGFP reporter with mutant IVS2-654 intron; response scale: normalised to 500 nM splice-correcting PNA; Potency, µM (highest dose often 46.1 µM), usual class: activators; hit rate 0.06% among 65,000; AID 925, 2007
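HeLa cells stably expressing EGFP interrupted by mutant beta-globin intron 2 (IVS2-654), 500/well in 2% FCS. Treated with compound for 2 days at 37C. Splicing correction scored as total well GFP intensity (488 nm excitation, 500-520 nm emission); 500 nM antisense PNA served as control.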
p53ts 32C kill: qHTS Screen for Compounds that Selectively Target Cancer Cells with p53 Mutations: Cytotoxicity of p53ts Cells at the Permissive Temperature; AID 924, 2007; hit rate 0.93% among 130,000; Potency, µM (top dose mostly 46.1 µM), most hits filed as cytotoxic; H1299-p53A138V at 32C, ATP luminescence viability, 24 h; further: nearly all actives have a fitted effect of over 55% in size
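H1299-p53 A138V cells (temperature-sensitive p53) exposed 24 h to up to 46 uM compound at 32C, where p53 is wild-type in conformation. Viability read as ATP luminescence and normalised to DMSO and 100 uM tamoxifen. AC50 fitted with the Hill equation.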
A number is an active result; 0 = inactive; ? = inconclusive; - = no result given; [ ] = another dose, or the depositor's remark. Most compounds without a hit are left out; they make up all but 1.6% or so of the library. Unless noted, the call rests on the fitted dose curve; in most records, active means well fitted curve in the direction sought with a large enough effect; inconclusive means small, poorly fitted or top-dose-only effect, or another doubt; inactive means no such curve, though single readings can be large; an effect the other way counts as inactive or inconclusive.

SMILES	Epigenetic mod	p53ts 39C tox	Imprint erasure	Ub-GFP proteasome	HBB splicing	p53ts 32C kill
COc1ccccc1NC(=O)C1=C(C)Nc2nc(SCc3ccccc3F)nn2C1c1ccncc1 (stereo not given)	-	0	0[10.9 µM]	-	-	0
COc1ccccc1N1C(=O)c2ccccc2NC1c1ccncc1 (stereo not given)	0	0	0	0	0	0
CC1CCc2nc(NC(=O)Cc3ccc(Cl)cc3)sc2C1 (stereo not given)	-	0	0[10.9 µM]	-	-	0
COCCCNc1ncnc2c1cnn2-c1ccc(F)cc1	-	10µM	0[10.9 µM]	-	-	?
O=C(NCCN1CCCCC1)c1ccc(Cn2c(SCc3ccccc3)nc3cccnc32)cc1	-	10µM	0[10.9 µM]	-	-	13µM
O=C1c2[nH]nc(-c3ccccc3O)c2C(c2ccc(Cl)cc2)N1CCc1ccccc1 (stereo not given)	-	?	0[10.9 µM]	-	-	20µM
Cc1cc2oc(C(=O)N(Cc3ccco3)C3CCS(=O)(=O)C3)cc(=O)c2cc1Cl (stereo not given)	0	0	0	0	0	0
O=C(NCc1ccccc1)c1cc(-c2cccc(O)c2)on1	0	0	0	0	0	0
Cc1c(CC(=O)N2CCCCC2)c(=O)oc2c(C)c(O)ccc12	-	0	0[10.9 µM]	-	-	0
COC(=O)c1ccc(CSc2nc3ccncc3n2Cc2ccc(F)cc2)cc1	-	0	0[10.9 µM]	-	-	0
CC(C)(CO)Cc1cc(C(C)(C)C)c(O)c(C(C)(C)C)c1	0	31.6µM	0	0	0	20µM
CN(C)C(=O)c1c(NC(=O)c2ccco2)sc2c1CCCCC2	-	0	-	-	-	0
CCOc1ccc2nc(N3CCCC(C(=O)NCCc4ccc(Cl)cc4)C3)sc2c1 (stereo not given)	-	?	0[10.9 µM]	-	-	0
O=C(Nc1ccc(C(F)(F)F)cc1)c1cc(S(=O)(=O)NC2CCCCC2)ccc1F	-	10µM	0[10.9 µM]	-	-	0
COc1cc(Cl)c(C)cc1Nc1c2c(nc3ccccc13)CCC2	-	2µM	0[10.9 µM]	-	-	?
CCN1C(C)=C(C(=O)OC)C(c2ccccc2)N2C(=O)[C@](O)(C(=O)OC)C(c3ccccc3)C(C(=O)c3ccccc3)=C12 (stereo not given in full)	-	0[9.22 µM]	-	-	0[9.22 µM]	0[9.22 µM]
Cc1ccc(C)c(NC(=O)Cn2nnc(C(=O)NCc3ccccc3Cl)c2N)c1	-	0	0[10.9 µM]	-	-	0
Cc1ccc(NC(=O)CSCC(N)=O)cc1C	16µM	0	0	0	0	0
CCN1CCN(c2cc(C)c3cc(NC(=O)/C=C/c4ccc(C)cc4)ccc3n2)CC1	-	3.2µM	0[10.9 µM]	-	-	?
COc1ccc(OC)c(N/C=C2/CCCCC2=O)c1	0	0	0	0	0	0
Cc1c(Cl)cccc1-c1ccc(/C=C(\C#N)c2nc3ccccc3[nH]2)o1	-	13µM	0[10.9 µM]	-	-	?
CCN(CC)c1ccc2cc(NC(=O)CCC(=O)O)c(=O)oc2c1	0	13µM	0	0	0	?
Cc1ccc(C(=O)Nc2ccc3c(c2)OCO3)cc1S(=O)(=O)N1CCCC1	0	0	0	0	0	0
COc1ccc(-c2cc(C(=O)OCC(=O)N3CCCC3)c3ccccc3n2)cc1	0	6.31µM	0	0	0	12.6µM
Cc1coc(NC(=O)CSc2nc(-c3ccncc3)cc(C(F)(F)F)c2C#N)n1	10µM	0	-	0	-	0
SMILES	Epigenetic mod	p53ts 39C tox	Imprint erasure	Ub-GFP proteasome	HBB splicing	p53ts 32C kill
CC(C)(C=O)Cc1cc(C(C)(C)C)c(O)c(C(C)(C)C)c1	0	0	0	0	0	0
CCCN(CCC)C(=O)CSc1nc2ccccc2c(=O)n1C1CCCC1	0	0	0	0	0	0
Cc1cccn2cc(-c3ccccc3)nc12	0	?	0	0	0	12.6µM
Cc1ccc(OCCC(=O)Nc2c(C)n(C)n(-c3ccccc3)c2=O)cc1	0	0	0	0	0	0
O=P(C1=C(N2CCOCC2)/C(=C\c2ccccc2)CC1)(N1CCOCC1)N1CCOCC1	0	0	0	0	0	0
COc1ccccc1N1CCN(C(=O)CSc2nc(-c3ccc(C(C)C)cc3)no2)CC1	-	?	0[10.9 µM]	-	-	7.94µM
CC(C)(C)C(=O)Nc1ccc(-c2cn3ccsc3n2)cc1	0	0.79µM	0	0	0	0.63µM
CCN1C(=O)c2ccccc2Sc2ccc(NC(=O)Nc3ccc(C(C)=O)cc3)cc21	-	0	0[10.9 µM]	-	-	0
COC(=O)c1ccc(CSc2nc3c([nH]c4ccccc43)c(=O)n2-c2cc(C)cc(C)c2)o1	-	15.8µM	0[10.9 µM]	-	-	0
Cc1ccc2nc(-c3ccc(NC(=O)c4ccc(N)cc4)c(S(=O)(=O)O)c3)sc2c1	0[9.22 µM]	0[9.22 µM]	0[10.9 µM]	0[9.17 µM]	0[9.22 µM]	0[9.22 µM]
Cc1ccc(S(=O)(=O)C(CNC(=O)C(=O)NCCc2ccc(Cl)cc2)c2cccs2)cc1 (stereo not given)	-	0	0[10.9 µM]	-	-	0
CCCCCOC(=O)c1[nH]c2c(c1C)C(=O)C(C(=O)OC)C(C)C2 (stereo not given)	0	0	0	0	0	0
COc1ccc(NC(=O)Cn2nnc(-c3ccccc3NC(=O)c3ccco3)n2)cc1	0	?	0	0	0	?
COc1ccc(-n2ncc3c(N4CCCCC4)ncnc32)cc1	-	3.16µM	-	-	-	2.51µM
CC1CCN(c2nc3ccc(C(=O)O)cc3s2)CC1	-	?	-	-	-	10µM
Cc1ccc(C(=O)Nc2cccc(C(=O)O)c2)cc1S(=O)(=O)N1CCCCC1	0	?	0	0[9.17 µM]	0[0.0738 µM]	13µM
COc1ccc(-c2nc3ccccc3n2Cc2ccc(C(C)C)cc2)cc1	-	17.8µM	0[10.9 µM]	-	-	0
CC(=O)S[C@@H]1CC2=CC(=O)CC[C@@]2(C)[C@H]2CC[C@]3(C)[C@H](CC[C@@]34CCC(=O)O4)[C@H]12	0	0	-	0	0	0
O=c1/c(=C\c2ccc3c(c2)OCO3)sc2n1CCCN=2	0	13µM	0	0	-	13µM
CCOC(=O)c1ccc2ncc(C(=O)OCC)c(NCCN(C)C)c2c1	-	0	0	0	0	0
CCOc1ccc(-c2nnc(-c3ccco3)o2)cc1OCC	0	0	0	0	0	0
COc1ccc(-c2cc(C(=O)Oc3ccc(Br)cc3)c3ccccc3n2)cc1	-	12.6µM	0[10.9 µM]	-	-	?
CCc1nn(CC(=O)Nc2ccc(C)c(F)c2)c(=O)c2cc3cc(C)ccc3n12	-	32µM	0[10.9 µM]	-	-	0
CCc1nn(CC(=O)NCc2ccccc2)c(=O)c2cccn12	-	20µM	0[10.9 µM]	-	-	0
CCN(c1cccc(C)c1)S(=O)(=O)c1nnc(NC(=O)c2ccccc2Cl)s1	-	?	0[10.9 µM]	-	-	0
COc1ccc(Nc2ccc3c(c2)=NC2(CCCCC2)[N+]=3[O-])cc1	0	6.3µM	0	0	0[9.22 µM]	5µM
O=C(Nc1ccc(N2CCCC2=O)cc1)c1cccc(F)c1	0	?	0	0	0	?
CN1C(=O)CSc2ccc(NC(=O)N3CCc4ccccc43)cc21	0	?	0	0	0	10µM
COc1ccc(CCNC(=O)CCn2c(=O)c3cccn3c3ccc(F)cc32)c(OC)c1OC	-	0	0[10.9 µM]	-	-	0
